{
  "source": "PubChem BioAssay (NCI)",
  "system": "HL-60(TB) leukemia",
  "assay": "NCI-60 one-dose screen, 48 h (100 = growth as untreated, 0 = no growth, -100 = all killed)",
  "conditions": "10 µM unless noted",
  "note": "The panel holds about 83,000 compounds, 20% with a hit somewhere; the sample as a whole holds those more often.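 Values shown are percent growth following 48 h exposure of cells in 96-well plates to a single concentration of compound; below 10 was considered active.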 A number with no mark means an inactive call. The source made the active and inactive calls.",
  "data": [
    {"smiles": "COc1ccc(-c2nc(SCCC(C)C)nc(N/N=C\\c3ccc(O)cc3)c2C#N)cc1", "values": [
      {"measurement": "growth", "result": 73.3, "unit": "%"}
    ]},
    {"smiles": "Fc1ccc(-c2cc3nc(C(Cl)Cl)nc(-c4cccs4)n3n2)cc1", "values": [
      {"measurement": "growth", "result": "-2% (active)"}
    ]},
    {"smiles": "Oc1ccc(-c2nc3ccc(/C(=N\\N=C\\c4ccc(Cl)cc4)c4ccccc4)cc3[nH]2)cc1", "values": [
      {"measurement": "growth", "result": 27.5, "unit": "%"}
    ]},
    {"smiles": "CC(=NNc1ncnc2ccccc12)c1ccc(S(C)(=O)=O)cc1", "values": [
      {"measurement": "growth", "result": 98.9, "unit": "%"}
    ]},
    {"smiles": "CC(=O)Nc1cc(N2CCOCC2)c2nc(NC(=O)c3[nH]c(C)c(Cl)c3Cl)sc2c1", "values": [
      {"measurement": "growth", "result": 82.9, "unit": "%"}
    ]},
    {"smiles": "Cc1nc(-c2cc3ccccc3oc2=O)ccc1C(=O)/C=C/c1ccc(N2CCOCC2)cc1", "values": [
      {"measurement": "growth", "result": 38.7, "unit": "%"}
    ]},
    {"smiles": "CC(=O)c1ccc(Nc2nc(SCC(C)C)nc(-c3ccccc3)c2C#N)cc1", "values": [
      {"measurement": "growth", "result": 101, "unit": "%"}
    ]},
    {"smiles": "CS(=O)(=O)c1ccc(-c2nn(-c3ccccc3)cc2/C=N/NC(=O)c2ccncc2)cc1", "values": [
      {"measurement": "growth", "result": 81.1, "unit": "%"}
    ]},
    {"smiles": "CC(C)NC(=O)c1cc(-c2ccc(NC(=O)Nc3ccc(F)cc3)cc2)nc2cccnc12", "values": [
      {"measurement": "growth", "result": 105, "unit": "%"}
    ]},
    {"smiles": "CC[C@H](CC[C@@H](C)[C@H]1CC[C@H]2[C@@H]3CC(=O)C4=CC(=O)/C(=C/c5ccc([N+](=O)[O-])cc5)C[C@]4(C)[C@H]3CC[C@]12C)C(C)C", "values": [
      {"measurement": "growth", "result": 83.5, "unit": "%"}
    ]},
    {"smiles": "CNC(=O)c1c(NC(=O)c2cccc(C(F)(F)F)c2F)sc2c1CCC(=O)C2", "values": [
      {"measurement": "growth", "result": "4.41% (active)"}
    ]},
    {"smiles": "COc1ccc(-c2cc(-c3ccc(N4CCOCC4)cc3)n3c(n2)nc2ccccc23)cc1OC", "values": [
      {"measurement": "growth", "result": 71, "unit": "%"}
    ]},
    {"smiles": "O=C(CCCCCCN1CC(=O)N2[C@@H](c3ccc(Cl)s3)c3[nH]c4ccccc4c3C[C@H]2C1=O)NO", "values": [
      {"measurement": "growth", "result": "1.42% (active)"}
    ]},
    {"smiles": "COc1cccc(COc2ccc(/C=C3/C(=O)Nc4cc(Cl)ccc43)cc2)c1", "values": [
      {"measurement": "growth", "result": 105, "unit": "%"}
    ]},
    {"smiles": "O=C(CN1C(=O)/C(=C/c2ccccc2)SC1=S)N1CCOCC1", "values": [
      {"measurement": "growth", "result": 89.1, "unit": "%"}
    ]},
    {"smiles": "Cc1nc(/N=C(N)/N=C(\\N)c2cccc(Br)c2)sc1C", "values": [
      {"measurement": "growth", "result": 12.4, "unit": "%"}
    ]},
    {"smiles": "COc1ccc2[nH]cc(-c3cc(N)n4nc(-c5c[nH]c6ccc(OC)cc56)cc4n3)c2c1", "values": [
      {"measurement": "growth", "result": "-46.1% (active)"}
    ]},
    {"smiles": "COc1ccc(-c2nc3cccc(O)c3c(=O)n2Cc2ccccc2)cc1COc1ccc(NC(C)=O)cc1", "values": [
      {"measurement": "growth", "result": "45.4% [3 µM]"}
    ]},
    {"smiles": "NS(=O)(=O)c1ccc(Nc2nc(N/N=C/c3ccc(C(F)(F)F)cc3)nc(Nc3ccccc3)n2)cc1", "values": [
      {"measurement": "growth", "result": 48.9, "unit": "%"}
    ]},
    {"smiles": "O=C1CCCC2=C1C(c1c[nH]c3ccc(Br)cc13)Cc1cc(Br)ccc1N2", "note": "(stereo not given)", "values": [
      {"measurement": "growth", "result": 12.9, "unit": "%"}
    ]},
    {"smiles": "O=C(Nc1nc2ccc([N+](=O)[O-])cc2s1)Nc1ccccc1Cl", "values": [
      {"measurement": "growth", "result": 28.7, "unit": "%"}
    ]},
    {"smiles": "Cc1c(F)cc(C(N)=O)cc1NCC(=O)Nc1ccc([N+](=O)[O-])cc1", "values": [
      {"measurement": "growth", "result": 132, "unit": "%"}
    ]},
    {"smiles": "O=C(CN1CCN(c2cc(=O)n(-c3ccccc3)c3ccccc23)CC1)Nc1ccc([N+](=O)[O-])cc1", "values": [
      {"measurement": "growth", "result": 85, "unit": "%"}
    ]},
    {"smiles": "CN1CCN(Cc2ccc(NC(=O)c3cncc(C#Cc4cnc5[nH]ncc5c4)c3)cc2C(F)(F)F)CC1", "values": [
      {"measurement": "growth", "result": "8.94% (active)"}
    ]},
    {"smiles": "COc1ccc(N2C(=O)c3cc(OC)c(OC)cc3NC2SCc2ccccc2)cc1", "note": "(stereo not given)", "values": [
      {"measurement": "growth", "result": 110, "unit": "%"}
    ]},
    {"smiles": "NS(=O)(=O)c1cccc(Nc2nc(SCC(=O)c3ccc(Cl)cc3)nc3ccccc23)c1", "values": [
      {"measurement": "growth", "result": 90.9, "unit": "%"}
    ]},
    {"smiles": "O=C1Nc2ccc(Cl)cc2/C1=C/c1ccc(OCC(=O)c2ccc(Br)cc2)cc1", "values": [
      {"measurement": "growth", "result": 110, "unit": "%"}
    ]},
    {"smiles": "NS(=O)(=O)c1ccc(-n2cc(CN3CCNCC3)nn2)cc1", "values": [
      {"measurement": "growth", "result": 107, "unit": "%"}
    ]},
    {"smiles": "COc1ccc(CN2C(=O)/C(=C/c3nc(CO)cs3)SC2=S)cc1", "values": [
      {"measurement": "growth", "result": 58.9, "unit": "%"}
    ]},
    {"smiles": "CC1(C)CC[C@]23CC[C@]4(C)[C@H](CC[C@@H]5[C@@]6(C)CC[C@H](N)C(C)(C)[C@@H]6CC[C@]54C)[C@H]2[C@H]1OC3", "values": [
      {"measurement": "growth", "result": "-38.4% (active)"}
    ]},
    {"smiles": "COc1cc(OC)c(S(N)(=O)=O)cc1C(=O)/C=C/c1ccc(C)cc1", "values": [
      {"measurement": "growth", "result": "6.73% (active)"}
    ]},
    {"smiles": "O=S(=O)(Nc1ccc2c(c1)OC(F)(F)O2)c1ccc(-c2cnc(C3CC3)o2)cc1", "values": [
      {"measurement": "growth", "result": "3.85% (active)"}
    ]},
    {"smiles": "CN1CCC[C@]2(C)[C@H]3CC[C@@H]4[C@@H]5[C@H]6OC[C@@]5(CCC6(C)C)CC[C@@]4(C)[C@]3(C)CC[C@H]2C1(C)C", "values": [
      {"measurement": "growth", "result": 30.6, "unit": "%"}
    ]},
    {"smiles": "Fc1ccc(-c2cc3nc(C(Cl)Cl)nc(-c4ccco4)n3n2)cc1", "values": [
      {"measurement": "growth", "result": "-42.7% (active)"}
    ]},
    {"smiles": "COc1cc(-c2nc3ccc(-c4nnc(SCC(=O)Nc5ccc(C(C)=O)cc5)o4)cc3[nH]2)cc(OC)c1OC", "values": [
      {"measurement": "growth", "result": 104, "unit": "%"}
    ]},
    {"smiles": "CCCCNNC(=O)c1ccc(-c2cccc(F)c2F)cc1", "values": [
      {"measurement": "growth", "result": 28.4, "unit": "%"}
    ]},
    {"smiles": "C#Cc1ccc(C(=O)NCc2ccc(/C=C/C(=O)c3nccn3C)cc2)cc1", "values": [
      {"measurement": "growth", "result": "0.695% (active)"}
    ]},
    {"smiles": "N#Cc1c(-c2ccc(Br)cc2)cc(-c2c[nH]c3ccccc23)nc1N", "values": [
      {"measurement": "growth", "result": 28.8, "unit": "%"}
    ]},
    {"smiles": "CCC(CC)N1C(=O)/C(=c2\\sc3n(c2=O)NC2C(N=3)N(CC)C(=O)N2CC)c2ccccc21", "note": "(stereo not given)", "values": [
      {"measurement": "growth", "result": 26.5, "unit": "%"}
    ]},
    {"smiles": "C#CCOc1cccc(/C(N)=N/C(N)=N/c2nc3ccccc3s2)c1", "values": [
      {"measurement": "growth", "result": 88.8, "unit": "%"}
    ]},
    {"smiles": "COc1cccc(N2CCN(c3ncnc4c3[nH]c3ccc(F)cc34)C[C@@H]2C)c1", "values": [
      {"measurement": "growth", "result": "-38.8% (active)"}
    ]},
    {"smiles": "COc1cc(/C=C/C(=O)c2cc(OC)c(OC)c(OC)c2)ccc1OCc1ccc(F)cc1", "values": [
      {"measurement": "growth", "result": "9.93% (active)"}
    ]},
    {"smiles": "Cn1cc(CNc2nc3ccc(OC/C(=C/F)CN)cc3o2)ccc1=O", "values": [
      {"measurement": "growth", "result": 101, "unit": "%"}
    ]},
    {"smiles": "COc1cc(C(=O)c2cc(C(C)=O)c3ccc(C)cn23)cc(OC)c1OC", "values": [
      {"measurement": "growth", "result": "8.8% (active)"}
    ]},
    {"smiles": "c1ccc(-c2cn3c(-c4c[nH]c5ccccc45)csc3n2)cc1", "values": [
      {"measurement": "growth", "result": 56, "unit": "%"}
    ]},
    {"smiles": "COc1cc(OC)c(S(=O)(=O)NNC(=O)c2ccncc2)cc1C(=O)/C=C/c1ccc(C)cc1", "values": [
      {"measurement": "growth", "result": 51.2, "unit": "%"}
    ]},
    {"smiles": "O=C(Nc1ccc(N2CCOCC2)cc1)Nc1ccc2c(ccn2C(=O)c2cccc(F)c2)c1", "values": [
      {"measurement": "growth", "result": 96.7, "unit": "%"}
    ]},
    {"smiles": "COc1ccc(C2C(C#N)=C(/N=C/c3ccc(Cl)cc3)Oc3c2sc2c(C)cccc32)cc1", "note": "(stereo not given)", "values": [
      {"measurement": "growth", "result": "4.04% (active)"}
    ]},
    {"smiles": "O=C1/C(=C/C2=Cc3ccccc3OC2)SC(=S)N1c1ccc(F)cc1", "values": [
      {"measurement": "growth", "result": 95.2, "unit": "%"}
    ]},
    {"smiles": "Oc1ccccc1/C=N/Nc1nc(N/N=C/c2ccccc2O)nc(N2CCOCC2)n1", "values": [
      {"measurement": "growth", "result": "3.74% (active)"}
    ]}
  ]
}
